Anthrax LF inh2: Bacillus anthracis LF protease inhibitors, primary screen, biochemical, multiplex microsphere, MLPCN library; Lethal factor (Bacillus anthracis), P15917; multiplex microsphere protease cleavage assay; inhibition, % at 10 µM; 360,000 compounds, 0.12% hits; AID 588501, 2011; note: plate controls were buffer without enzyme for full effect and enzyme alone for no effect
BoNT-F LC inh: BoNT/F light chain protease inhibitors, primary screen, biochemical, flow cytometry, MLPCN library | Multiplex microsphere protease cleavage assay | 360,000 compounds, 0.22% hits | inhibition, % at 10 µM | Botulinum neurotoxin type F light chain protease (Clostridium botulinum) | AID 588497, 2011; in the data active = inhibition above about 35%, passing the limit was not always enough; inconclusive = no clear call, values can overlap the other calls; note: plate controls were buffer without enzyme for full effect and enzyme alone for no effect
BoNT-A LC inh2: BoNT/A light chain protease inhibitors, primary screen, biochemical, flow cytometry, MLPCN library; Botulinum neurotoxin type A light chain protease (Clostridium botulinum A str. ATCC 3502); inhibition, % at 10 µM; AID 588499, 2011; multiplex microsphere protease substrate cleavage; 360,000 compounds, 0.17% hits; note: plate controls were buffer without enzyme for full effect and enzyme alone for no effect
Autofluor counter: compound fluorescence in toxin protease inhibitor counterscreen. compound autofluorescence counterscreen, microsphere flow cytometry; active compounds read high. fluorescence intensity (test concentration not listed). 360,000 compounds, 3.1% hits; in the data active = fluorescence intensity above about 16000; inconclusive = no clear call, values can overlap the other calls
SARS 3CLpro inh: SARS-CoV 3CLpro protease inhibitors, primary screen, biochemical, quenched FRET. Replicase polyprotein 1ab (Severe acute respiratory syndrome coronavirus), P0C6X7. recombinant SARS-CoV 3CLpro, quenched FRET peptide cleavage. inhibition, % at 6 µM. 290,000 compounds, 0.14% hits; in the data active = inhibition above about 12%
Active calls of the source: *; ? = inconclusive; . = not tested or not shown. A selection: hits, their analogues and other compounds. The true share with any hit is near 3.5%. Cut-off read from the data, not from the text of the source, unless noted: active = inhibition above about 30%; inconclusive = no clear call, values can overlap the other calls; inactive = below that.

SMILES	Anthrax LF inh2	BoNT-F LC inh	BoNT-A LC inh2	Autofluor counter	SARS 3CLpro inh
O=C1C2C3CC(C(Br)C3Br)C2C(=O)N1CC1CCCO1 (centres undefined)	-6	?	-9	4187	-2
C=CCn1c(CSc2nc3ccccc3s2)nnc1SCC(=O)NCc1ccccc1	2	-14	0	4935	0
Cc1ccccc1-c1nc(CN2CCCC(C(=O)NCc3cccnc3)C2)c(C)o1 (centres undefined)	-2	-8	?	24766*	-2
Cc1ccc(-n2c(Cn3nc(C(F)(F)F)cc3C)n[nH]c2=S)cc1	-4	-6	?	17459*	-2
CCC1CCCCN1Cc1ccc(OC)c(C)c1 (centres undefined)	-4	2	-1	10150	-3
O=C(O)/C(=N/NC(=O)c1ccc(Cl)cc1)c1ccccc1	31*	?	?	4073	2
Cc1ccc(Nc2nnc(SCC(=O)Nc3ccc(S(=O)(=O)N4CCOCC4)cc3)s2)cc1	-3	-3	-1	22187*	1
CN(C)c1ccc(CN(C(=O)COc2ccccc2)C2CCS(=O)(=O)C2)cc1 (centres undefined)	-2	-6	-2	16811*	3
COCCN(C(=O)CCC(=O)Nc1cc(C)on1)C(C(=O)NC1CCCC1)c1ccc(C)cc1 (centres undefined)	0	-5	1	4518	-5
COc1ccc(N2CCN(CC(=O)N3CCC(C)CC3)CC2)cc1	-1	-4	-3	17583*	1
Cc1cccc(Cn2cc(/C=C/[N+](=O)[O-])c3ccccc32)c1	15	20	28	8917	4
CC(/C=N/NC(=O)c1cccs1)=C\c1ccco1	-1	-8	0	4223	3
NC(=S)NNC(=O)c1ccccc1	-5	-4	-2	24370*	-1
CC1(Cc2ccc(Cl)cc2)C(=O)Nc2ccc(S(=O)(=O)NC3CCCCC3)cc21 (centres undefined)	-1	0	-1	3921	.
CCN(Cc1ccccc1)C(=O)C1CCN(Cc2ccc(OC)c(OC)c2OC)CC1	1	-1	?	22911*	-5
COc1ccc(C(CNC(=O)c2ccc(C)c(S(=O)(=O)N3CCCCC3)c2)N(C)C)cc1OC (centres undefined)	4	-3	-1	4047	-4
CC(=O)Nc1nnc(SCc2ccc(F)cc2)s1	3	-1	0	7786	0
Cc1ccc(NC(=S)NC(NC(=O)c2ccco2)C(Cl)(Cl)Cl)cc1 (centres undefined)	0	9	0	2296	0
CO/N=C/c1ccc(Sc2ccccc2N)c([N+](=O)[O-])c1	-4	-12	1	4239	2
O=C(NCCCN1CCCC1=O)c1ccc2c(=O)n(-c3ccc(F)cc3)c(=S)[nH]c2c1	.	.	.	.	5
Cc1cc(NC(=O)Nc2cc(F)ccc2C)n(C)n1	0	-13	-2	3476	-3
CC1CCc2c(sc(NC(=O)COC(=O)c3ccccc3NCc3ccco3)c2C#N)C1 (centres undefined)	-9	-2	-1	22501*	0
OC(c1cccnc1)c1nc(/C=C/c2ccc(C(F)(F)F)cc2)cs1 (centres undefined)	-2	2	0	3509	.
CCC(C)(C(=O)NC1CCCC1)N(Cc1ccco1)C(=O)c1ccccn1 (centres undefined)	2	-4	0	6142	-2
O=C(c1ccccc1-c1nc(-c2ccc(F)cc2)no1)N1CCCC1	-2	-8	0	2641	-2
SMILES	Anthrax LF inh2	BoNT-F LC inh	BoNT-A LC inh2	Autofluor counter	SARS 3CLpro inh
Cc1cc(/C=C2/SC(=S)N(c3ccc([N+](=O)[O-])cc3)C2=O)c(C)n1-c1cccnc1	14	2	33*	4024	5
c1ccc2c(CSc3nnc(-c4ccncc4)o3)cccc2c1	2	-1	-1	23894*	5
CC(/C=C/c1ccco1)=N\NC(=O)c1cc(C)[nH]n1	-5	0	?	23188*	0
Cc1ccnc(SCC(=O)c2ccc(Br)cc2)c1C#N	-1	-2	1	2042	1
O=C(CN1CCSCC1)N/N=C/c1ccccc1F	0	-2	0	23296*	-4
COc1ccc(NC(=O)CN(C)S(=O)(=O)c2ccccc2)cc1	-4	0	0	20336*	4
CCc1ccc(NC(=O)c2cccnc2)cc1	-2	-5	?	21122*	-3
COc1ccccc1/C=C/C(=O)NC(=S)NCC1CCCO1 (centres undefined)	-2	1	0	4591	0
Cc1ccc(NC(=O)C2CCN(S(=O)(=O)c3ccc(F)cc3)CC2)cc1	-1	-4	-1	23704*	-1
Cc1cn2c(N)c(C=C3C=C(Cl)C(=O)C(Cl)=C3)c(=O)nc2s1	32*	141*	23	26112*	-3
O=C1CC2c3ccccc3CCN2C(=O)CN1Cc1ccccc1 (centres undefined)	2	1	0	5279	.
O=c1oc2ccccc2cc1-c1nc(-c2cccs2)cs1	41*	32	58*	8352	2
Cc1ccc(N(CC(=O)NCC2CCCO2)S(=O)(=O)c2ccc(Cl)cc2)cc1C (centres undefined)	-2	0	-2	5621	2
O=c1c2c3c(sc2n2cnnc2n1Cc1ccccc1)CN(Cc1ccccc1)CC3	14	10	13	8293	2
CCN(CC)CC(C)CNC(=O)CC(C(=O)N1CCc2ccccc21)n1ccnc1 (centres undefined)	-3	-10	-1	11413	1
CCCOc1ccc(CSc2nc3ccccc3[nH]2)cc1	-5	3	?	22003*	2
CCc1ccccc1NC1Nc2cc(C)nn2S1 (centres undefined)	-2	-5	-1	3877	0
COc1ccc(S(=O)(=O)NCCSCc2ccccc2C)cc1Br	-2	0	1	16146*	3
CCC(C)N(C(=O)c1csnn1)C(C(=O)NC1CCCC1)c1ccc(F)cc1 (centres undefined)	3	-13	-3	3603	0
CN(C(=O)c1ccccc1NC(=O)C(F)(F)F)c1ccccc1	-6	10	10	19216*	-5
CC1CCN(S(=O)(=O)c2ccc(NC(=O)CCN3C(=O)c4ccccc4C3=O)cc2)CC1	-5	0	2	19423*	-2
CC1CN(S(=O)(=O)c2ccc(NC(=O)CCN3C(=O)c4ccccc4C3=O)cc2)CC(C)O1 (centres undefined)	-4	-3	-1	9908	5
COc1cccc(/C=N/n2c(N)c(S(=O)(=O)c3cccs3)c3nc4ccccc4nc32)c1OC	-1	-6	-2	16852*	6
CCCc1ccc(-c2cc(C(=O)NN3CCOCC3)c3ccccc3n2)cc1	-9	0	0	23255*	2
O=C(c1cc(-c2ccc3c(c2)OCO3)on1)N1CCN(c2ccccc2)CC1	-6	3	6	18888*	0
